The nature of experiment [1]: NCI Yeast Anticancer Drug Screen. Data for the rad50 strain (AID 155).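 Note: 0% = growth of vehicle-only cultures of the same strain.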 The settings on record: S. cerevisiae rad50 strain growth inhibition, hits give high values; at 50.0 µM unless noted. The essentials:
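Cells are treated with compound, grown, and their growth is then scored against vehicle-only cultures of the same repair-deficient yeast strain.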

Experiment [2] can be described thus: NCI Yeast Anticancer Drug Screen. Data for the mec2-1 strain (AID 157). The settings on record: S. cerevisiae mec2-1 strain, hits give high values; at 50.0 µM unless noted. The essentials: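 Compounds were applied to mec2-1 yeast cells. Their growth was then compared with that of vehicle-treated cultures to give growth inhibition.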
A short description of experiment [3]: NCI Yeast Anticancer Drug Screen. Data for the sgs1 mgt1 strain (AID 161).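 Note: 0% = growth of cultures given vehicle only.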 The settings on record: S. cerevisiae sgs1 mgt1 strain, hits give high values; at 50.0 µM unless noted. The essentials: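 Percent growth inhibition was derived by comparing compound-exposed mutant yeast with vehicle-exposed cultures. The strain carries alterations in DNA damage repair.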

Experiment [4] can be described thus: NCI Yeast Anticancer Drug Screen. Data for the cln2 rad14 strain (AID 165).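 Note: 0% = growth equal to vehicle treated cultures.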 The settings on record: S. cerevisiae cln2 rad14 strain, hits give high values; at 50.0 µM unless noted. The essentials: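 Strain: cln2 rad14 yeast, altered in cell cycle control and DNA damage repair. Read-out: growth inhibition vs vehicle.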
Experiment [5] is described as follows: NCI Yeast Anticancer Drug Screen. Data for the bub3 strain (AID 167). The settings on record: S. cerevisiae bub3 mutant strain, hits give high values; at 50.0 µM unless noted. The essentials:
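Part of a panel of yeast mutants defective in DNA damage repair or cell cycle regulation. Each strain is grown with compound, and inhibition is calculated relative to solvent-treated cultures.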

Experiment [6] is described as follows: NCI Yeast Anticancer Drug Screen. Data for the mlh1 rad18 strain (AID 175). The following applies: S. cerevisiae mlh1 rad18 strain growth inhibition, hits give high values; at 50.0 µM unless noted. The essentials: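 A repair-deficient yeast strain is exposed to test compound, and growth is scored relative to vehicle-treated controls.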

Molecules are shown by their SMILES. About 79,000 compounds went through this panel and 15% of them were active in at least one assay; those are over-represented in the sample as a whole. A number with no mark means an inactive call. Calls of active or inactive are those of the source. Cut-off read from the data, not from the text of the source: active = growth inhibition above about 70%; inactive = the rest.

With `Nc1ccc(Cc2cc([N+](=O)[O-])cc([N+](=O)[O-])c2)cc1`, the growth inhibition is 3.15% in experiment [1]; -1.75% in experiment [2]; 11.4% in experiment [3]; -42% in experiment [4]; 15.3% in experiment [5]; -29.8% in experiment [6].
Take `Cn1c(-c2csc(-c3ccc(Cl)cc3)n2)n[nH]c1=S`: the growth inhibition in experiment [1] was 5.65%; in experiment [2] it was 12.8%; in experiment [3], 11.6%; in experiment [4] it was 8.3%; in experiment [5] it was 6.35%; in experiment [6] it was -36.1%.
Take `O=c1oc(-c2ccccc2)nc2c1sc1nc(-c3ccccc3)oc(=O)c12`: the growth inhibition was 47.9% in experiment [1]; 30.7% in experiment [2]; 43.3% in experiment [3]; 79.8% (active) in experiment [4]; 24.6% in experiment [5]; 49.4% in experiment [6].
Regarding `O=C(NCCCl)NC1C(O)OC(CO)C(O)C1O` (stereo unspecified), the growth inhibition in experiment [1] is 93.2% (active); in experiment [2], 96% (active); in experiment [3], 93.8% (active); in experiment [4], 76.5% (active); in experiment [5], 96.8% (active); in experiment [6] it was 96.7% (active).
In the case of `CN(Cc1ccc2nc(N)nc(N)c2c1)c1ccc(C(=O)NC(CCC(=O)O)C(=O)O)cc1` (stereo unspecified), the growth inhibition was 65.3% in experiment [1]; 88.8% (active) in experiment [2]; 77.8% (active) in experiment [3]; 4.7% in experiment [4]; -24.5% in experiment [5]; 33.3% in experiment [6].
As for `CC1=CCCC2C(C=O)(C1)CC(C)C2(CO)CC/C(=C/CO)CO` (stereo unspecified), the growth inhibition in experiment [1] is 3.8%; in experiment [2] it was 4.05%; in experiment [3], -5.5%; in experiment [4], 32.8%; in experiment [5], -3.4%; in experiment [6] it was -5.7%.
In the case of `CCOC(=O)c1sc(C(=O)O)cc1-c1cccs1`, the growth inhibition in experiment [1] was 3.9%; in experiment [2] it was 9.65%; in experiment [3], 11.5%; in experiment [4], -5.6%; in experiment [5] it was -10.6%; in experiment [6], 15%.
Consider `O=C1c2ccccc2C(=O)N1CCS(=O)(=O)O`, for which the growth inhibition in experiment [1] was 8.65%; in experiment [2], 18.1%; in experiment [3] it was 14.2%; in experiment [4], -7.55%; in experiment [5], 10.2%; in experiment [6] it was 9.9%.
Take `COc1cc(C2c3cc4c(cc3[C@H](OCCN(C)C)[C@@H]3COC(=O)C23)OCO4)cc(OC)c1O` (stereo partly specified): the growth inhibition was 83.2% (active) in experiment [1]; 87.7% (active) in experiment [2]; 83.3% (active) in experiment [3]; 67.8% in experiment [4]; 78.2% (active) in experiment [5]; 82.6% (active) in experiment [6].
On to `NC(=O)Nc1ccccc1-c1ccccc1`, for which the growth inhibition is -0.6% in experiment [1]; -11.2% in experiment [2]; 13.8% in experiment [3]; -26.4% in experiment [4]; -10.8% in experiment [5]; 7.45% in experiment [6].
As for `CCOc1ccc(OCC)cc1`, the growth inhibition in experiment [1] is 3.6%; in experiment [2], -0.65%; in experiment [3] it was -9.05%; in experiment [4], -29.3%; in experiment [5], -11.1%; in experiment [6] it was 4.65%.
On to `O=C1COC(c2ccccc2O)=NN1Cc1ccccc1`, for which the growth inhibition in experiment [1] is -14.6%; in experiment [2], -0.3%; in experiment [3], -5.3%; in experiment [4] it was -4.75%; in experiment [5] it was -8.6%; in experiment [6], -1.1%.
Regarding `CC(C)=NNC(=O)c1ccc(N)cc1`, the growth inhibition is 36.1% in experiment [1]; 15% in experiment [2]; 14.4% in experiment [3]; 15.8% in experiment [4]; 22.1% in experiment [5]; 15.3% in experiment [6].
With `COc1ccc2nc3ccccc3c(NCCC[N+](C)(C)[O-])c2c1[N+](=O)[O-]`, the growth inhibition in experiment [1] was -6.4%; in experiment [2] it was -16.4%; in experiment [3] it was 3.45%; in experiment [4], -34.1%; in experiment [5], -13.1%; in experiment [6], -7.55%.
As for `COc1cccc(-c2cc(=O)c3cc(N4CCOCC4)ccc3[nH]2)c1`, the growth inhibition is -35.9% in experiment [1]; -27.9% in experiment [2]; -22.9% in experiment [3]; -2% in experiment [4]; -40.9% in experiment [5]; -58.2% in experiment [6].
With `CC(=O)OCc1c(COC(C)=O)c(-c2ccc(Cl)cc2)n2c1CCC2`, the growth inhibition in experiment [1] was 34%; in experiment [2] it was 16.6%; in experiment [3], 19.3%; in experiment [4], -18.1%; in experiment [5] it was 9.6%; in experiment [6] it was 23.9%.
Turning to `CCCOC(CCC(=O)NC(C)(C)C)CC(=O)NC(C)(C)C` (stereo unspecified), the growth inhibition in experiment [1] is 5.85%; in experiment [2] it was 5.45%; in experiment [3] it was 6.9%; in experiment [4] it was 4.15%; in experiment [5] it was 0.55%; in experiment [6], -9.9%.
On to `NC(=O)C(NCc1ccccc1)c1ccccc1` (stereo unspecified), for which the growth inhibition in experiment [1] was -2.65%; in experiment [2], 4.4%; in experiment [3] it was 1.6%; in experiment [4] it was 12.5%; in experiment [5], 2.6%; in experiment [6], 2.6%.
For the molecule `Cc1ccc(NC(=O)Oc2ccc(C#N)cc2)c(C)c1`, the growth inhibition in experiment [1] was 7.45%; in experiment [2], -22.8%; in experiment [3] it was -0.9%; in experiment [4], 2.05%; in experiment [5], -3.35%; in experiment [6], 8.9%.
As to `Cc1c2cc[n+](C)c(C)c2cc2c1[nH]c1ccccc12`, the growth inhibition in experiment [1] was 64.8%; in experiment [2], 19.8%; in experiment [3], 34.1%; in experiment [4], 12.8%; in experiment [5], 22.4%; in experiment [6], 37.8%.
In the case of `C(/C=N/NC1=NCCN1)=N\NC1=NCCN1`, the growth inhibition was 42% in experiment [1]; 18.1% in experiment [2]; 28.4% in experiment [3]; 2.85% in experiment [4]; 36.6% in experiment [5]; 41.5% in experiment [6].

These data come from PubChem BioAssay (NCI).
